Screening results as filed in PubChem.
Rows were chosen to be rich in hits. Some 4.3% of all compounds tested hit in one or more screens of this group.
MCF10A rerep: inducers of DNA re-replication in MCF 10A breast cells; MCF 10A DNA re-replication, Hoechst nuclear intensity, 48 h; Potency, µM (top dose mostly 46.1 µM), hits mostly activators; 350,000 compounds, 2.9% hits; AID 624296; further: nearly all actives have a fitted effect of over 50% in size
uPA surface inh: inhibitors of cell surface uPA generation; cell surface uPA generation assay, qHTS; AID 540303; 330,000 compounds, 0.31% hits; Potency, µM (doses to about 38.3 µM), most hits filed as inhibitors; active means well fitted inhibition curve with a large enough effect; inconclusive means small, poorly fitted or top-dose-only effect; inactive means no such curve, though single readings can be large or run the other way; tested in mouse RAW 264.7 cells; further: nearly all actives have a fitted effect of over 55% in size
Giardia killer: kills Giardia lamblia | Giardia lamblia trophozoite viability | activity change, % at 7.66 µM, hits read low | 340,000 compounds, 0.15% hits | AID 540267; in the data active means activity change below about -80%; inconclusive means between about -30% and that limit;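 further: parasites exposed to compound for two days anaerobically before the ATP read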
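Giardia lamblia trophozoites (100 cells/well) were incubated with compounds for 48 h at 37 deg C under anaerobic conditions. Viability was read as ATP content by one-step luminescence after 15-30 min at room temperature.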
SW480 rereplic: DNA re-replication induction in SW480 cells; Potency, µM (top dose mostly 46.1 µM), usual class: activators; 340,000 compounds, 1.8% hits; AID 624297; SW480 DNA re-replication, Hoechst DNA content imaging, 48 h; further: nearly all actives have a fitted effect of over 55% in size
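Quantitative HTS format with DMSO vehicle controls; 48 hr drug incubation at 37 C, then 40 min Hoechst staining and scanning imager measurement at 405 nm excitation.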
Hits are given with their value; - = inactive; ? = inconclusive; . = no result shown; ! = not confirmed by another sample. Unless noted, the call rests on the fitted dose curve; in most records, active means well fitted activation curve with a large enough effect; inconclusive means small, poorly fitted or top-dose-only effect; inactive means no such curve, though single readings can be large or run the other way.

SMILES	MCF10A rerep	uPA surface inh	Giardia killer	SW480 rereplic
Cc1csc(NC(=O)c2cc3c(C)nn(Cc4ccccc4Cl)c3s2)n1	10µM	-	-	?
Cc1ccc(C(=O)N/N=C/c2ccc(-c3cccc(C(F)(F)F)c3)o2)cn1	9.2µM	-	-	7.3µM
NC(=O)c1nsc(C(=O)N(CC(=O)NC2CCCCC2)Cc2ccc3c(c2)OCO3)c1N	.	.	-	.
Cc1ccccc1OCCCn1c(CCNC(=O)C2CCCCC2)nc2ccccc21	.	.	-	.
CN(C)C(=O)CCc1ccc2c3c([nH]c2c1)[C@]1(CCC2CCCC2)[C@@H](C(=O)N2CCOCC2)C[C@H](CC(=O)NCC24CC5CC(CC(C5)C2)C4)C(=O)N1CC3	-	-	-	-
CCCCOc1ccc(N(CC(=O)NCc2ccccc2)C(=O)c2csnn2)cc1	?	-	-	-
COc1ccc(NC(=O)COc2cc(C)cc(C)c2)cc1S(=O)(=O)N1CCCCC1	20.6µM	-	-	5.8µM
COc1cc(/C=C(\C#N)C(=O)N2CCc3ccccc32)ccc1O	-	-	-	-
CN(C(=O)c1cccc(NC(=O)Cc2ccc(NC(=O)C3CCCN(C(=O)C4CCCC4)C3)cc2)c1)C1CC1 (configuration not stated)	-	-	-	-
O=C(Cn1nc(-c2ccccc2F)ccc1=O)Nc1ccc(S(=O)(=O)N2CCCCCC2)cc1	-	-	-	15µM
N#CC(CO)(Cc1ccc(OC(F)F)cc1)c1nc2ccccc2[nH]1 (configuration not stated)	-	-	-	?
CCN(CC)CCOc1ccc(/C(=C(/Cl)c2ccccc2)c2ccccc2)cc1	4.1µM!	-	-	-
Fc1ccc(-c2nnn3c2nc(NCc2ccccc2)c2ccccc23)cc1	?	-	-	?
O=C(Cc1cccs1)NCCc1ccc(Cl)cc1	-	-	-	-
N#CC1=C(N)Oc2cc(N)ccc2C1c1cccc(F)c1 (configuration not stated)	13µM	-	-	11.6µM
O=C(NCC1CC1(Cl)Cl)Nc1ccc(Cl)c(Cl)c1 (configuration not stated)	18.4µM	-	-	?
C/C=C/C1=CC(=O)C[C@H](c2ccc3c(c2)OCO3)C1	?	?	-	-
O=C(CCNS(=O)(=O)c1ccccc1)N1CCCCCCC1	-	-	-	-
N#CCSc1n[nH]c2nc3c(c(=O)n12)C1(CCCC1)Cc1ccccc1-3	10µM	-	-	-
O=C1c2cccc3cccc(c23)N1Cc1ccc(F)cc1	?	-	-	-
CSc1cccc(NC(=O)NCc2cccc(CNC(=O)Nc3cccc(SC)c3)c2)c1	7.3µM	?	-	-
COc1ccc(CC(C#N)(CO)c2nc3ccccc3[nH]2)cc1 (configuration not stated)	-	-	-	21µM
COc1ccc(C(=O)Oc2cc(N)n(S(=O)(=O)c3ccc(C)cc3)n2)cc1	-	-	-	-
CCCCN(C(=O)C1CCCO1)c1c(N)n(CCC)c(=O)[nH]c1=O (configuration not stated)	-	-	-	-
O=C(O)c1ccccc1C(=O)NC1CCCc2ccccc21 (configuration not stated)	-	-	-	-
SMILES	MCF10A rerep	uPA surface inh	Giardia killer	SW480 rereplic
O=C(CSc1nccc(=O)[nH]1)Nc1ccc(N2CCOCC2)cc1	-	-	-	-
Cc1cnc(NC(=O)CC(C)c2ccccc2)s1 (configuration not stated)	10µM	-	-	5.8µM
CCNC(=O)NC(=O)COC(=O)CCc1nc(=O)c2ccccc2n1C	-	-	-	-
Cc1cc2c(s1)c1cnn(CC(=O)N3CCOCC3)c(=O)c1n2C	.	.	-	.
NC(=O)CCCn1c(C(=O)c2cc(Cl)c(N)c(Cl)c2)c2ccc([N+](=O)[O-])cc2[n+]1[O-]	16µM	3.2µM	?	21µM
CN(c1ccccc1C(=O)O)S(C)(=O)=O	-	-	-	-
O=c1oc2ccccc2cc1-c1nnc(NCc2ccco2)s1	9.2µM	-	-	13µM
CC(=O)Nc1ccc(S(=O)(=O)NCCSCc2c(Cl)cccc2Cl)cc1	23µM	.	-	-
CCc1cc(=O)oc2cc(O[C@@H]3O[C@H](CO)[C@@H](O)[C@H](O)[C@H]3O)c(Cl)cc12	-	-	-	18µM
Cc1cc(C)nc(N2CCN(c3ccc(F)cc3)CC2)n1	?	-	-	-
Cc1c(NC(=O)/C(C#N)=C/c2ccc(-c3cc(Cl)ccc3Cl)o2)c(=O)n(-c2ccccc2)n1C	-	-	-	21µM
COCCCn1c(=O)/c(=C\c2ccccc2OC(C)C)s/c1=C(/C#N)C(=O)Nc1ccc(C(=O)O)cc1	26µM	-	-	?
COc1ccc(NC(=O)[C@H](Cc2c[nH]c3ccccc23)NC(=O)[C@@H]2Cc3ccccc3CN2)cc1	15µM	-	-	?
COc1ccc(S(=O)(=O)N2CCCCC2)cc1NC(=O)Cc1ccc(Br)cc1	-	-	-	-
O=C(O)[C@H](O)[C@@H](O)[C@H](O)[C@H](O)CO	-	.	.	-
Cc1nn(-c2ccccc2)c(C)c1/C=N/NC(=O)c1cc(C23CC4CC(CC(C4)C2)C3)[nH]n1	2.6µM	-	-	-
O=S(=O)(c1ccccc1Cl)N1CCN(c2nc(-c3ccccc3)nc3ccccc23)CC1	.	.	-	.
Cc1ccc(C(=O)COC(=O)c2ccc3c(c2)C(=O)N(c2cccc4ncccc24)C3=O)cc1C	16µM	-	-	-
CC(C)N1CC(C(=O)Nc2cc(Cl)cc(Cl)c2)CC1=O (configuration not stated)	-	7.1µM	-	-
CC(C)(CO)NCc1c(OCc2ccc(Cl)cc2)ccc2ccccc12	?	-	-	?
COc1ccc(/C=C2\SC(=S)N(CCC(=O)NCCCn3ccnc3)C2=O)cc1	-	-	-	-
Cc1cc(=O)n2c3ccccc3n(CC(O)CN3CCC(C)CC3)c2c1C#N (configuration not stated)	-	-	-	1.3µM
CCOc1ccc2ccccc2c1/C=N\NC(=O)c1ccc([N+](=O)[O-])cc1	-	-	-	23.1µM
Cc1cc(/C=C2/C(=O)N(C)C(=S)N2C)ccc1N1CCCC1	-	-	-	-
Cc1cc2n(n1)C(c1ccc(N(C)C)cc1)Nc1ccccc1-2 (configuration not stated)	20.6µM	-	-	20.6µM
SMILES	MCF10A rerep	uPA surface inh	Giardia killer	SW480 rereplic
C#CCOc1ccc(C(=O)N(C)c2ccccc2I)cc1	.	.	-	.
O=C(c1cnn2c(C(F)F)cc(-c3ccccc3)nc12)N1CCc2ccccc21	-	-	-	-
CC(NC(=O)C12CC3CC(CC(C3)C1)C2)C(=O)N/N=C/C1=C(N2CCOCC2)C(=C\c2cccc([N+](=O)[O-])c2)/CC1 (configuration not stated)	-	-	-	-
O=C(C(c1ccccc1)N1CCOCC1)N1CCOCC1 (configuration not stated)	-	-	-	-
CC(=O)c1ccc(-c2c(C3C4C=CCC(C)C4C(=O)N3Cc3ccccc3)ccc3ccccc23)cc1 (configuration not stated)	.	.	-	.
CCOC(=O)CCc1ccc(NC(=O)/C=C/c2ccc([N+](=O)[O-])o2)cc1	9.2µM	-	-	7.31µM
COc1ccc(/C=N/NC(=O)c2cccc(NC(=O)c3ccccc3Cl)c2)cc1OC	?	-	-	-
COc1cc(C(F)(F)F)c(C(=O)NCc2cccc(Cl)c2)cn1	-	-	?	-
